Screening data as filed in PubChem.
CYP2C9 inh – blockers of cytochrome P450 2C9 activity – biochemical, luminescence, ADME assay, primary screen; inhibition, % at 5 µM; CYP2C9 Supersomes, luciferin-H conversion; P11712; actives 20% (n = 96,000);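 active = blocking of liver enzyme CYP2C9 beyond about 50% at 5 µM, limit read from the data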
Target sequence (P11712 whole entry, looked up): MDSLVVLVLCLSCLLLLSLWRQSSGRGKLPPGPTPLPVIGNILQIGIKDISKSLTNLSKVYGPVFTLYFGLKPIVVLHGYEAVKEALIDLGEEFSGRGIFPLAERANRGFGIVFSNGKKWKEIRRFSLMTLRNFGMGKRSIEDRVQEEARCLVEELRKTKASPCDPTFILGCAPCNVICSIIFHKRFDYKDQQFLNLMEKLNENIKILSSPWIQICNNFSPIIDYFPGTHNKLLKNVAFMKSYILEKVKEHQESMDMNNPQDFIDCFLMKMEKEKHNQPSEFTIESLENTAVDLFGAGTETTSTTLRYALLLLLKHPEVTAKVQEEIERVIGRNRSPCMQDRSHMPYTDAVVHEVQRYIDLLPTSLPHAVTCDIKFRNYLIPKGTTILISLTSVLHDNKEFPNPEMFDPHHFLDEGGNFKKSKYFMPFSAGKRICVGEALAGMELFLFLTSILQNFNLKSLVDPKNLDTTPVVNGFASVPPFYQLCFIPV
CYP2C9 act – human CYP2C9 activators, primary screen, biochemical, luminescence. activation factor at 5 µM. Cytochrome P450 2C9 (Homo sapiens), P11712. AID 1024, 2008. recombinant CYP2C9, luciferin-H conversion; stronger effect = higher value; factor 1 = untreated enzyme, 0 = blocked. actives 1.4% (n = 96,000);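 active = activation factor of 2 or more for CYP2C9 at a 5 µM dose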;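 note: 0 = sulfaphenazole-blocked wells and 1 = vehicle-only wells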
CYP2C19 activ – human CYP2C19 activators, primary screen, biochemical, luminescence. Cytochrome P450 2C19 (Homo sapiens), P33261. recombinant CYP2C19, luciferin-H EGE luminescence; stronger effect = higher value; 0 = fully inhibited enzyme, 1 = untreated enzyme. activation factor at 5 µM. 96,000 tested, under 10 active. AID 1025, 2008;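 active = activation factor of at least 2 at 5 µM in the primary screen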;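 note: 0 = wells with 2.5 mM tranylcypromine and 1 = vehicle-only wells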
cytoskel mod – modifiers of F-actin cytoskeleton organization, primary screen, imaging, HUVEC, phalloidin staining, high-content imaging; inhibition, % at 2 µM; HUVEC TNFa F-actin phalloidin imaging; actives 0.18% (n = 91,000);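 active = inhibition above the batch mean plus 3 SD and confirmed as a hit by visual image inspection, cut at about 30% in these data, passing the limit was not always enough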
E-sel TNF inh – E-selectin induction blockers in HUVEC – imaging, immunofluorescence, high content, primary screen. actives 0.71% (n = 120,000). HUVEC TNFa-induced E-selectin immunofluorescence. inhibition, % at 2 µM;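 active = inhibition above the batch mean plus 3 SD, and confirmed as a hit on visual image review, cut at about 43% in these data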;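 note: 0% = TNF-stimulated DMSO wells and 100% = unstimulated control wells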
CYP2C19 inhib – blockers of cytochrome P450 2C19 activity – biochemical, luminescence, ADME assay, primary screen. inhibition, % at 5 µM. CYP2C19 Supersomes, luciferin-H EGE luminescence, 30 min. AID 778, 2007. actives 21% (n = 96,000);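 active = CYP2C19 inhibition above a set limit at 5 µM in the primary screen, cut at about 50% in these data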;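 note: plate controls were negative control wells for no effect and 2.5 mM tranylcypromine positive control for full effect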
* = called active by the depositor; / = no result given. An excerpt weighted towards active compounds, which were near 22% of everything screened.

SMILES	CYP2C9 inh	CYP2C9 act	CYP2C19 activ	cytoskel mod	E-sel TNF inh	CYP2C19 inhib
Cc1ccc(OCCOCCn2cnc3ccccc3c2=O)c([N+](=O)[O-])c1	/	/	/	/	13	/
Cc1cccc(N2CCN(C(=O)CCn3c(=S)[nH]c4cc5c(cc4c3=O)OCO5)CC2C)c1 (stereo not drawn)	53*	0.5	0.5	-6	-8	48
O=C(NCCOc1ccc(Cl)cc1)C1CC(=O)N(c2ccc(F)cc2)C1 (stereo not drawn)	-12	1.1	0.7	-5	7	33
O=Cc1cn(-c2ccccc2)nc1-c1cc2ccccc2oc1=O	18	0.8	1.1	/	17	-11
Cc1ccc(NC(=O)N2CCCC2C(=O)NCCC2=CCCCC2)cc1 (stereo not drawn)	15	0.9	0.7	4	25	29
CC(=O)c1cc(F)c(N2CCN(C(=O)COc3ccc(F)cc3)CC2)cc1C	/	/	/	0	4	/
C=CCn1c(=O)c2ccccc2n2c(SCc3c(C(=O)OCC)oc4ccccc34)nnc12	60*	0.4	0.4	/	/	59*
NC(=O)CSc1nc2ccccc2n1Cc1ccccc1F	-1	1	0.4	-6	-5	57*
CCn1c2ccccc2c2nnc(SCc3cc(=O)n4ccsc4n3)nc21	65*	0.3	0.1	/	/	87*
O=S(=O)(c1cc(Cl)ccc1Cl)N1CCCC1	-248	3.5*	0.4	-3	27	56*
Cn1c(=O)c2c(ncn2Cc2cccc(Cl)c2)n(C)c1=O	13	0.9	0.5	-5	-4	47
c1ccc(Oc2ccc(-c3ccnc4nc(N5CCN(c6ccccc6)CC5)nn34)cc2)cc1	59*	0.4	0.8	21	53*	19
O=C(Nc1ccc(Cl)cc1)C1=Cc2ccccc2OC1	10	0.9	0.7	-12	-8	29
Cn1cccc1Cc1nnc(SCC(=O)NCc2ccccc2Cl)n1-c1ccc(F)cc1	62*	0.4	0.5	-4	9	52*
CC1=C(C(=O)Nc2ccc(C)cc2)C(c2ccc(C)o2)C2=C(CC(C)(C)CC2=O)N1 (stereo not drawn)	1	1	1	-5	2	-4
Cc1cccc(N(CC(=O)N/N=C/c2ccc(OCC(=O)NCc3ccco3)cc2)S(C)(=O)=O)c1C	96*	0	0.2	0	-3	77*
CCCCn1c(SCC(N)=O)nc2c(sc3ccccc32)c1=O	24	0.8	0.7	4	6	29
CCCCc1cc(=O)oc2cc(C)cc(O)c12	68*	0.3	0.4	-10	10	55*
COCCNC(=O)CCc1nc(-c2ccccc2)no1	-3	1	1	3	7	1
Cc1ccc2nc(Nc3nc(=O)c4ccccc4n3C)nc(C)c2c1	3	1	1.1	/	/	-6
CCOC(=O)CCc1c(C)c2ccc(OCC(=O)N(CC)CC)c(C)c2oc1=O	51*	0.5	0.7	-17	-16	34
COc1ccc(Oc2nnc(-c3ccc(C)cc3)c3ccccc23)cc1	3	1	1	12	-19	0
C=C(C)CSc1nc(N)c2c(C)c(C)sc2n1	37	0.6	0.4	-8	-17	56*
Cc1ccc(O)c(CNc2ccccn2)c1	33	0.7	0.3	/	-31	67*
Cc1ccc(C)c(NS(=O)(=O)c2cc(C(=O)Nc3ccccc3-c3ccccc3)ccc2C)c1	80*	0.2	0.5	-5	36	54*
SMILES	CYP2C9 inh	CYP2C9 act	CYP2C19 activ	cytoskel mod	E-sel TNF inh	CYP2C19 inhib
Cc1ccc2nc(-c3ccccn3)cc(C(=O)N3CCN(c4ncccn4)CC3)c2c1	54*	0.5	0.8	-4	1	20
CCCCN(CC)CCCNC(=O)Cn1nc(Cc2ccncc2)c2ccccc2c1=O	34	0.7	0.9	/	-2	11
CN(C)S(=O)(=O)c1cccc(C(=O)OCC(=O)Nc2ccccc2OC(F)F)c1	6	0.9	0.9	-11	-64	7
Cc1nnc(C)n1/N=C/c1cccnc1	2	1	1	6	5	-3
O=C1CCCN1c1ccc(S(=O)(=O)NCCc2ccc(Cl)cc2)cc1	84*	0.2	0.2	1	6	80*
Cc1ccccc1-n1nc(-c2ccc(N)cc2)cc1N	-4	1	0.8	29	-3	18
